This is an account of results in PubChem BioAssay (NCATS).

Experiment [1] is described as follows: Validation of Assay for Modulators of Lamin A Splicing (AID 1459; active = well fitted curve in the direction sought with a large enough effect in the signal ratio; the % refers to the signal ratio;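 also: cells exposed to compound for two days before reading; 0% is about no effect; ratio rise marks activators and ratio drop marks inhibitors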). In a few lines: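 HeLa S3 lamin A-EGFP/DsRed2 stable clone, 600 cells/well, Opti-MEM 2% FBS; compounds by pin tool; 48 hrs, 37 °C/5% CO2; Acumen 488 nm scan, objects 10-100 um; GFP/RFP intensity ratio.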
The target of experiment [2] is DNA repair nuclease/redox regulator APEX1 (Homo sapiens) (UniProt P27695). The experiment can be described thus: qHTS Validation Assay for Inhibitors of the Human Apurinic/apyrimidinic Endonuclease 1 (APE1) (AID 1705;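 also: TAMRA fluorescence gain over two minutes as APE1 cuts a quenched THF abasic duplex; series mostly up to about 57 µM; % is scaled to controls: 0 for no effect and ±100 for the full control effect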). In a few lines:
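qHTS, 1536-well. APE1 + cpd 15 min RT → 50 nM TAMRA/BHQ-2 THF-abasic dsDNA substrate → kinetic fluorescence, 3 reads/60 s; delta(read3−read1) = reaction progress. No-enzyme buffer = negative control.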
(In qHTS, concentration-response curves come from the screen itself.)

Experiment [3] in a line: Counterscreen for APE1 Inhibitors: Fluorescent Dye Displacement Validation Assay (AID 1707).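 Also: plate controls were ThO with dsDNA and no compound for no effect and ThO without dsDNA for full effect.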 In a few lines:
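Endpoint fluorescence read at 480 nm excitation / 540 nm emission; DNA-binding compounds lower signal by displacing 250 nM Thiazole Orange from 50 nM dsDNA containing a tetrahydrofuran abasic site, Tris-HCl pH7.5 buffer with NaCl and MgCl2.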
(Counterscreens check selectivity or assay interference.)

Experiment [4] concerns the target Endonuclease 4 (Escherichia coli (strain K12)) (UniProt P0A6C1). Nature of the experiment: Counterscreen for APE1 Inhibitors: qHTS Validation Assay for Inhibitors of Endonuclease IV (AID 1708). Also: % is scaled to controls: 0 for no effect and ±100 for the full control effect. In a few lines: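 Incision of a double-stranded 50 nM TAMRA/BHQ-2 abasic substrate was followed kinetically (525/598 nm, reads every 60 s) after 15 min enzyme–compound preincubation with 2 nM EndoIV in pH 7.5 Tris buffer with MgCl2, DTT and Tween-20; concentration-response format.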

Experiment [5] can be described thus: qHTS for differential inhibitors of proliferation of Plasmodium falciparum line 7G8 (AID 1815).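 Also: potency is read from the fitted curve at half-maximal effect; parasite growth measured after three days of incubation.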
Experiment [6] can be described thus: qHTS for differential inhibitors of proliferation of Plasmodium falciparum line GB4 (AID 1816).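 Also: potency is read from the fitted curve at half-maximal effect; parasite growth measured after 72 h incubation.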 The conditions noted are these: Potency: Plasmodium falciparum GB4 proliferation inhibition.
A short description of experiment [7]: qHTS for differential inhibitors of proliferation of Plasmodium falciparum line 3D7 (AID 1876). Also: potency is read from the fitted curve at half-maximal effect.
Experiment [8] can be described thus: qHTS for differential inhibitors of proliferation of Plasmodium falciparum line Dd2 (AID 1882). Also: potency is read from the fitted curve at half-maximal effect; nearly all actives have a fitted effect of over 65% in size. As to conditions: Potency: Plasmodium falciparum Dd2 proliferation inhibition. In a few lines: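 SYBR Green DNA fluorescence (ex 485, em 535 nm) after overnight lysis quantifies parasite growth; compound exposure lasted 72 h at 37 C on infected red cells at 2.5% hematocrit, 0.3% parasitemia (final). Artemisinin 0.29 uM and vehicle wells define normalization.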

Experiment [9] in a line: qHTS for differential inhibitors of proliferation of Plasmodium falciparum line W2 (AID 1883).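 Also: potency is read from the fitted curve at half-maximal effect; parasites grown with compound for 72 h before lysis and staining.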 The conditions noted are these: Potency: Plasmodium falciparum W2 proliferation inhibition.
The nature of experiment [10]: qHTS for differential inhibitors of proliferation of Plasmodium falciparum line HB3 (AID 1886).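 Also: potency is read from the fitted curve at half-maximal effect; parasites grown with compound for 72 h before SYBR Green readout.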 The conditions noted are these: Potency: Plasmodium falciparum HB3 proliferation inhibition.
In experiment [11] the target is Ferritin light chain (Equus caballus) (UniProt P02791). The experiment can be described thus: qHTS Validation Assay for Identification of Novel General Anesthetics (AID 2323). Also: series mostly up to about 77 µM; % is scaled to controls: 0 for no effect and ±100 for the full control effect. In a few lines:
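Fluorescence at 535 nm (excitation 380 nm) reported loss of 1-AMA binding to horse-spleen apoferritin (10 uM) in PBS with 50% saturated 1-aminoanthracene, after 10 min room-temperature incubation with compound; values from Hill fits of normalized response.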

The target in experiment [12] is ATP-dependent DNA helicase Q1 (Homo sapiens) (UniProt P46063). The experiment can be described thus: qHTS Validation Assay for Inhibitors of RecQ-Like Dna Helicase 1 (RECQ1) (AID 2353).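 Also: plate controls were DMSO vehicle for no effect and enzyme-free control for full effect.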 In a few lines:
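RECQ1T1 50 nM; forked duplex (20 bp + 30-nt ss tails) 200 nM, ATP 2 mM final; pH 8.0, 2 mM MgCl2, 2.5 ug/ml poly(dI-dC); 15 min compound preincubation; discontinuous kinetic read over 2 h at RT.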

Experiment [13] addresses RecQ-like DNA helicase BLM (Homo sapiens) (UniProt P54132). The experiment can be described thus: qHTS Validation Assay for Inhibitors of Bloom's syndrome helicase (BLM) (AID 2364).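 Also: plate controls were DMSO vehicle for no effect and enzyme-free control for full effect.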 In a few lines:
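Forked 20-bp duplex substrate (200 nM, TAMRA/BHQ-2) plus 2 mM ATP added after 15 min compound preincubation with 50 nM enzyme, pH 8.0, poly(dI-dC) 2.5 ug/ml. Strand separation followed by fluorescence (525/598 nm) over 2 h, normalized to enzyme-free and DMSO controls.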

Experiment [14] in a line: Validation screen for small molecules that induce DNA re-replication in MCF 10A normal breast cells (AID 463097). Also: 0% is about no effect; nearly all actives have a fitted effect of over 60% in size. In a few lines: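 Image-based qHTS: normal breast cells are incubated with compound for 48 hr, stained with Hoechst, and scanned for total nuclear fluorescence. Compounds raising the fraction of nuclei with elevated DNA content count as re-replication inducers.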

Experiment [15] deals with M-phase phosphoprotein 8 (Homo sapiens) (UniProt Q99549). The experiment can be described thus: qHTS Validation Assay for Inhibitors for MPP8 Chromodomain Interactions with Methylated Histone Tails (AID 488949).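 Also: 50 nM MPP8 with 50 nM peptide preformed then compounds added for 30 min; AlphaScreen signal from MPP8 chromodomain bound to biotinylated H3K9me3 peptide; top concentration of the series differs between compounds; % is scaled to controls: 0 for no effect and ±100 for the full control effect; nearly all actives have a fitted effect of over 55% in size.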 In a few lines:
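50 nM MPP8 + 50 nM b-H3K9me3 peptide, PBS pH 7.4/0.01% Tween-20, 30 min RT; + cpd 30 min RT; + AlphaScreen donor/Ni-chelate acceptor beads 10 ug/mL final, 30 min dark; luminescence read.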

Experiment [16] deals with Thyrotropin receptor (Homo sapiens) (UniProt P16473). The experiment can be described thus: qHTS Assay for Antagonists of the Thyroid Stimulating Hormone Receptor (AID 488980). Also: series mostly up to about 58 µM; 0% is about no effect. In a few lines: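 Readout is cAMP by HTRF competition between cellular cAMP and cAMP-d2 for a cryptate-labelled antibody. Antagonism was assessed in TSHR-transfected HEK293 cells stimulated with 4 nM TSH (EC80, final) in the presence of RO 20-1724.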

Experiment [17] has as its target Thyrotropin-releasing hormone receptor (Homo sapiens) (UniProt P34981). The experiment can be described thus: qHTS for Small Molecule Agonists and Allosteric Enhancers of Human TRH Receptor: Validation Screen for Agonists (AID 493127;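 active = calcium activation more than 3 SD above the typical response in the agonist read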;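 also: intracellular calcium rise by fluo-8 fluorescence before TRH EC20 addition; 0% is about no effect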). As to conditions: TRH receptor agonist cell assay; at 2 µM; stronger effect = higher value. In a few lines: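 Compounds are added by online pintool to dye-loaded TRHR cells while fluorescence is recorded every second. A rise in calcium signal during the agonist read marks activation; a later 10 nM TRH addition (EC20) serves the separate enhancer mode.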

The target in experiment [18] is Galactokinase (Homo sapiens) (UniProt P51570). Nature of the experiment: qHTS Validation Assay for Inhibitors of Human Galactokinase (GALK) (AID 493189). Also: 0% is about no effect. In a few lines:
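5 nM GALK / 100 uM galactose / 35 uM ATP, 20 mM HEPES pH8.0, 5 mM MgCl2, 60 mM NaCl, 1 mM DTT, 0.01% BSA (final). RT 1 h; Kinase-Glo Plus luminescence.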

A short description of experiment [19]: Validation screen for small molecules that induce DNA re-replication in SW480 colon adenocarcinoma cells (AID 504364). Also: 0% is about no effect. In a few lines:
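Image-based qHTS: compounds were incubated with SW480 cells for 48 hr, nuclei stained with Hoechst, and per-nucleus fluorescence intensity scanned to flag cells with excess DNA content.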

For experiment [20], the target named is Voltage-gated inwardly rectifying potassium channel KCNH2 (Homo sapiens) (UniProt Q12809). Nature of the experiment: qHTS Assay for Small Molecule Inhibitors of the Human hERG Channel Activity (AID 588834).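 Also: top concentration of the series differs between compounds; % is scaled to controls: 0 for no effect and ±100 for the full control effect; lower thallium flux fluorescence means stronger hERG block; nearly all actives have a fitted effect of over 50% in size.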 In a few lines: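 Step 1: BacMam hERG transduction of U2OS, 4 hrs RT. Step 2: overnight 37 °C, plate 2000 cells/well, 4 hr. Step 3: FluxOR load, compound 10 min, stimulate, read fluorescence.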

Experiment [21] deals with Zika virus NS2B-NS3 protease. The experiment can be described thus: Primary screen GU AMC qHTS for Zika virus inhibitors (AID 1347154).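 Also: 0% = no-inhibitor control and -100% = no-enzyme control; nearly all actives have a fitted effect of over 70% in size.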 In a few lines:
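Fluorogenic AMC-substrate cleavage by noncovalent NS2B-NS3 protease complex (25 nM, pH 8.0 Tris buffer with Tween 20) followed for 15 minutes at room temperature (~20% conversion). Percent inhibition from ex340/em450 signal change, fitted by 4-parameter Hill equation.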

Values without a mark were called inactive. Inconclusive results are not listed. Activity calls are given as the source filed them. Unless noted, calls follow the shape of the dose curve; as a rule, active = well fitted curve in the direction sought with a large enough effect; inconclusive = small, poorly fitted or top-dose-only effect, or another doubt; inactive = no such curve, though single readings can be large; an effect the other way counts as inactive or inconclusive.

Galactokinase (Homo sapiens), sequence (P51570 whole entry, looked up): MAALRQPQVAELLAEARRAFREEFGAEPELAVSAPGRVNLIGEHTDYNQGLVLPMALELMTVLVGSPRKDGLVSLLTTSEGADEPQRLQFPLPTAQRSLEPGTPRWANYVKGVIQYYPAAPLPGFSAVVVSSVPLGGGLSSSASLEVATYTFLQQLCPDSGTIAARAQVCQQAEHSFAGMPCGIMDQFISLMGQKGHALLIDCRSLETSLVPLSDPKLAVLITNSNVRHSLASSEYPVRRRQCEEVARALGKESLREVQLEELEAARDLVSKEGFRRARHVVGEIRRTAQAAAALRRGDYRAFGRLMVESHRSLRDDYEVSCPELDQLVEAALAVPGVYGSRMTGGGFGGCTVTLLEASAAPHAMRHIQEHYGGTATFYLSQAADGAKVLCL
RecQ-like DNA helicase BLM (Homo sapiens), sequence (P54132 whole entry, looked up): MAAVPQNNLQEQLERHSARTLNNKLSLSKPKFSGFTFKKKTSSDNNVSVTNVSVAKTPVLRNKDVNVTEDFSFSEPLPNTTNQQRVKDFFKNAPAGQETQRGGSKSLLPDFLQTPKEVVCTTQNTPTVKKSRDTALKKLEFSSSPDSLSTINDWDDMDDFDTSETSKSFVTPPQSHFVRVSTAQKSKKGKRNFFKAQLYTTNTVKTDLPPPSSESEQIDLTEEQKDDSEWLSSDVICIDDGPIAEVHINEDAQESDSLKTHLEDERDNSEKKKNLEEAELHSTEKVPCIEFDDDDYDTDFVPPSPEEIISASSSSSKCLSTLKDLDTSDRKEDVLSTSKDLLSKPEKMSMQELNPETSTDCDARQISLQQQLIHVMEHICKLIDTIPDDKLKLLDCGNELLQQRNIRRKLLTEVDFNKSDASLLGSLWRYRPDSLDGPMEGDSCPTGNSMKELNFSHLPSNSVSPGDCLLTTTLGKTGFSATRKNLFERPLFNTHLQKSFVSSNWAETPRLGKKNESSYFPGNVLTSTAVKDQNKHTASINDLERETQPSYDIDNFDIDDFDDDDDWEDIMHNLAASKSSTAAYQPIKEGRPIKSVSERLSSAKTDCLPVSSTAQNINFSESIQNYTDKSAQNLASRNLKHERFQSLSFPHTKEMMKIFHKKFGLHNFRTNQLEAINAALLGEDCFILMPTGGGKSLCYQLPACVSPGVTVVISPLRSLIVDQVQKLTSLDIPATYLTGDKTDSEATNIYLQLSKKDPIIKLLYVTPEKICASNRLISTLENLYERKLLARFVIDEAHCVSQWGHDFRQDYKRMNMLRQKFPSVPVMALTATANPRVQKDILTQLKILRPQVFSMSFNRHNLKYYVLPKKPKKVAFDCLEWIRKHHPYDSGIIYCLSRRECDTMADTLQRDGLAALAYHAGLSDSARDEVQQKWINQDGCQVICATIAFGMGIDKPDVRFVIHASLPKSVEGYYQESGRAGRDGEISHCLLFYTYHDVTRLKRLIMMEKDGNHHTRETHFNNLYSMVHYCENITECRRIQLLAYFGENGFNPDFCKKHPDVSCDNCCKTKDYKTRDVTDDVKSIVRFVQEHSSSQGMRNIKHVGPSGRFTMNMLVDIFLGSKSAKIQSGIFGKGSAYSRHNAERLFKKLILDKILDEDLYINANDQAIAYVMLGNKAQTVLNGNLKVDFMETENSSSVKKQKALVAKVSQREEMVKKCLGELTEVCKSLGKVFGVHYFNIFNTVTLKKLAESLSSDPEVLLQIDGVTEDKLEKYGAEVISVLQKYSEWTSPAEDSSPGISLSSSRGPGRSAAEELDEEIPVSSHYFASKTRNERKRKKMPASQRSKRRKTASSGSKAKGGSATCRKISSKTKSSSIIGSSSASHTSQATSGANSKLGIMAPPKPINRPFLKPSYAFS
Thyrotropin-releasing hormone receptor (Homo sapiens), sequence (P34981 whole entry, looked up): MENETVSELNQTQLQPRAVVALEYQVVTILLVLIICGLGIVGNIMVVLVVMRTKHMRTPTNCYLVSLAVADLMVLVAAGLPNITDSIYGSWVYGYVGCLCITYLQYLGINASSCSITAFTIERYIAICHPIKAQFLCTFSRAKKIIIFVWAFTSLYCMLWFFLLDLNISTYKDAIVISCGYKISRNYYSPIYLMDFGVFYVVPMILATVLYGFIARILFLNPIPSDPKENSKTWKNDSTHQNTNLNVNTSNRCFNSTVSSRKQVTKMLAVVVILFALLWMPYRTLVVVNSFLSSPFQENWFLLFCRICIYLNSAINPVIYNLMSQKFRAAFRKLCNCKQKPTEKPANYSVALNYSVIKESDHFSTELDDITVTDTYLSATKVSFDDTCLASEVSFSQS
Ferritin light chain (Equus caballus), sequence (P02791 2-175 limits assumed): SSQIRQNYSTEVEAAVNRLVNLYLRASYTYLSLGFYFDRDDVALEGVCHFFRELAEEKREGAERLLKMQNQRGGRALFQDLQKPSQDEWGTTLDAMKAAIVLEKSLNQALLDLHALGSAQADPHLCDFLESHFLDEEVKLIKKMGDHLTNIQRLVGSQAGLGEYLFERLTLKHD
ATP-dependent DNA helicase Q1 (Homo sapiens), sequence (P46063 whole entry, looked up): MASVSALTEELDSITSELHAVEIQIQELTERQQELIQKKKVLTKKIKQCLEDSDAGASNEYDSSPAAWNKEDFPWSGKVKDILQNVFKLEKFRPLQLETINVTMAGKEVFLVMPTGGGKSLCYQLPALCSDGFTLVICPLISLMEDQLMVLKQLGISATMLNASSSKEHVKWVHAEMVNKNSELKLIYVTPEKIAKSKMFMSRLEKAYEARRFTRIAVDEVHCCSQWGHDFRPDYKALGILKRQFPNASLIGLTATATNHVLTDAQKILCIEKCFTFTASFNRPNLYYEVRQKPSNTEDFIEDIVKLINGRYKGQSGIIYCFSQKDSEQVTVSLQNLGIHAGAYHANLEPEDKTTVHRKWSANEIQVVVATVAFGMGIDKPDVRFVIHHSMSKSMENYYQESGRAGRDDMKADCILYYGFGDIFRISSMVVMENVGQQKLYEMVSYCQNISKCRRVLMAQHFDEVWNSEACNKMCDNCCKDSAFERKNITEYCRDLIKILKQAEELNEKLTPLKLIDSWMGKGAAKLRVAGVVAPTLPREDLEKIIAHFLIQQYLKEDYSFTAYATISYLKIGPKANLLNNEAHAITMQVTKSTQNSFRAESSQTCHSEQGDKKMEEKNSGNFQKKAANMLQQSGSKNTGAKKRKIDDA
Voltage-gated inwardly rectifying potassium channel KCNH2 (Homo sapiens), sequence (Q12809 whole entry, looked up): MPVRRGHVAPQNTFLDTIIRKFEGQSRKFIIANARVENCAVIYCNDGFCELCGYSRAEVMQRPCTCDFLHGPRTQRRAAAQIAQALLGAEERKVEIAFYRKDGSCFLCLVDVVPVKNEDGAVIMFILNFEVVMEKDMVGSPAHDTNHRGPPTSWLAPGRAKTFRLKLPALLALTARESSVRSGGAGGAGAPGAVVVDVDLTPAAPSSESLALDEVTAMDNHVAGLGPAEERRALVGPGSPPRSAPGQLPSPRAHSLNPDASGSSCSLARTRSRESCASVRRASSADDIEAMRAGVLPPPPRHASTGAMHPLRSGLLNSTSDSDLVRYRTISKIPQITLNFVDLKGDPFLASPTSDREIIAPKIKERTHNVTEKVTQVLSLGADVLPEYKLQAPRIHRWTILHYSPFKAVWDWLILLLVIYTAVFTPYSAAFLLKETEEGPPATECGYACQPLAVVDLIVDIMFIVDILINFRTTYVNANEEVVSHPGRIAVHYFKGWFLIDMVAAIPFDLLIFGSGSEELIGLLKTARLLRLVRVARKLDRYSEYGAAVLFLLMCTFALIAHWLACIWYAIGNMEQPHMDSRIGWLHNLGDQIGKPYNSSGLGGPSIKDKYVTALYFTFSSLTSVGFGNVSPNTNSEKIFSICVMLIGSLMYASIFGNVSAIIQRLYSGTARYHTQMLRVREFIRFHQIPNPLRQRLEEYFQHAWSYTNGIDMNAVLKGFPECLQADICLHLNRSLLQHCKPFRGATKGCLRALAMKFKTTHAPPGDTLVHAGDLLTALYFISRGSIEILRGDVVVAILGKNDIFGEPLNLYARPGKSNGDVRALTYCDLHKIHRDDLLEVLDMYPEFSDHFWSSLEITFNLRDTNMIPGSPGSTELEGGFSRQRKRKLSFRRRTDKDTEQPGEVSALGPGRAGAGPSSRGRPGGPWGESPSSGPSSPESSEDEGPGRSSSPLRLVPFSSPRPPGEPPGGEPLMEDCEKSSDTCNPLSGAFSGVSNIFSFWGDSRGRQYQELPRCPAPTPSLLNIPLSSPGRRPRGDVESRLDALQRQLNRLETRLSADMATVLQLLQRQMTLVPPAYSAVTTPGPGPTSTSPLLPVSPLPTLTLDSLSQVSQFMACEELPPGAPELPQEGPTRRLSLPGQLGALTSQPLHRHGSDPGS
Thyrotropin receptor (Homo sapiens), sequence (P16473 whole entry, looked up): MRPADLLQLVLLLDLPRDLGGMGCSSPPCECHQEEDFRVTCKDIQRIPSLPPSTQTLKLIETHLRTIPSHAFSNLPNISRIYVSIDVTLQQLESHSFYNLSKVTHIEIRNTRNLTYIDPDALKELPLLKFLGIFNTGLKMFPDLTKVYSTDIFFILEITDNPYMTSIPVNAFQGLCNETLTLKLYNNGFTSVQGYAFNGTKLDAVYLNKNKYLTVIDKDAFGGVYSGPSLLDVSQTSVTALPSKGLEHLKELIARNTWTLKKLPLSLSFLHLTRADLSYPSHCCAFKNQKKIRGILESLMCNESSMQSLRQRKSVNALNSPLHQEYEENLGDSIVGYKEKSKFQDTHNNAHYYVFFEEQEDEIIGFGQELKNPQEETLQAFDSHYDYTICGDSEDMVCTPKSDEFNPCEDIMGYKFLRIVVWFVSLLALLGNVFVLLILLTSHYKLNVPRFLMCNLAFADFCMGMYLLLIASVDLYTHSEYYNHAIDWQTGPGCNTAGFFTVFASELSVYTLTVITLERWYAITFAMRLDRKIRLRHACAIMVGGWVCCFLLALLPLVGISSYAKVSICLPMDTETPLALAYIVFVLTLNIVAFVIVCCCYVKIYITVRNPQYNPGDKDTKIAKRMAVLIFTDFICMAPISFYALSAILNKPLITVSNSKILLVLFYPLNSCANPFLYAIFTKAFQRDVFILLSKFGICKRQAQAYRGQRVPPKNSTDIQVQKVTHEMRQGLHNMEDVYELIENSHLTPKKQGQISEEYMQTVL

With `Cc1ccc(OCC(O)C(C)NC(C)C)c2c1CCC2` (stereo unspecified), the compound was classed as inactive in experiment [1], in experiment [11], in experiment [16], in experiment [18] and in experiment [19]. In addition, the Potency entry in experiment [2], in experiment [3], in experiment [4], in experiment [12], in experiment [13] and in [14] was “inactive” throughout. In addition, the Potency entry in experiment [15], in experiment [20] and in experiment [21] was “inactive” each time. The Potency is 2.82 µM (active) in [5]; 2.82 µM (active) in experiment [6]; 11.2 µM (active) in [7]; 12.6 µM (active) in [8]; 1.58 µM (active) in experiment [9]; 11.2 µM (active) in [10]. Further, in experiment [17], the activation is 2.81%.
